In PubChem BioAssay AID1159580 (chemical genetic matrix, 2015):
About 2,000 (36%) of roughly 5,500 compounds were called active. Roughly 18% stayed inconclusive and do not appear here. Rule as the data show it: active = normalized growth mostly below about 0.91 (no sharp cut-off); inconclusive = no clear call, values can overlap the other calls; inactive = mostly above about 0.92. This is one part of the list.

Experiment: chemical genetic growth profiling, strain panel (AID 1159580);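 also: tested at 20 µM; growth read once vehicle control cultures reached saturation at 30 °C; 1 = growth at the plate median or of vehicle wells; lower values mean less growth of the strain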
Details: S. cerevisiae deletion strains, growth OD
[1] = locus YDL101C, strain DUN1, active compounds read low
[2] = locus YHR030C, strain SLT2, active compounds read low
[3] = locus YAR019C, strain CDC15, active compounds read low
[4] = locus YDL017W, strain CDC7, active compounds read low
[5] = locus YDL028C, strain MPS1, active compounds read low
[6] = locus YDL108W, strain KIN28, active compounds read low
[7] = locus YDL132W, strain cdc53, active compounds read low
[8] = locus YDL214C, strain PRR2, active compounds read low
[9] = locus YDR052C, strain DBF4, active compounds read low
[10] = locus YDR054C, strain cdc34, active compounds read low
[11] = locus YDR477W, strain SNF1, active compounds read low
[12] = locus YER123W, strain YCK3, active compounds read low
[13] = locus YER133W, strain GLC7, active compounds read low
[14] = locus YFL009W, strain cdc4, active compounds read low
[15] = locus YFL029C, strain CAK1, active compounds read low
[16] = locus YFR003C, strain YPI1, active compounds read low
[17] = locus YFR019W, strain FAB1, active compounds read low
[18] = locus YFR028C, strain CDC14, active compounds read low
[19] = locus YGR040W, strain KSS1, active compounds read low
[20] = locus YGR052W, strain FMP48, active compounds read low
[21] = locus YGR092W, strain DBF2, active compounds read low
[22] = locus YHR079C, strain IRE1, active compounds read low
[23] = locus YHR205W, strain SCH9, active compounds read low
[24] = locus YIL147C, strain SLN1, active compounds read low
[25] = locus YJL095W, strain BCK1, active compounds read low
[26] = locus YJR016C, strain ILV3, active compounds read low
[27] = locus YJR066W, strain TOR1, active compounds read low
[28] = locus YKL048C, strain ELM1, active compounds read low
[29] = locus YKL101W, strain HSL1, active compounds read low
[30] = locus YKL193C, strain SDS22, active compounds read low
[31] = locus YLR113W, strain HOG1, active compounds read low
[32] = locus YLR133W, strain CKI1, active compounds read low
[33] = locus YLR403W, strain SFP1, active compounds read low
[34] = locus YML070W, strain DAK1, active compounds read low
[35] = locus YMR001C, strain CDC5, active compounds read low
[36] = locus YMR205C, strain PFK2 (second series), active compounds read low
[37] = locus YMR277W, strain FCP1, active compounds read low
[38] = locus YNL006W, strain LST8, active compounds read low
[39] = locus YNL020C, strain ARK1, active compounds read low
[40] = locus YNL183C, strain NPR1, active compounds read low
[41] = locus YNL207W, strain RIO2, active compounds read low
[42] = locus YNL307C, strain MCK1 (second series), active compounds read low
[43] = locus YOL078W, strain AVO1, active compounds read low
[44] = locus YOL136C, strain PFK27, active compounds read low
[45] = locus YOR061W, strain CKA2, active compounds read low
[46] = locus YOR231W, strain MKK1, active compounds read low
[47] = locus YOR329C, strain SCD5, active compounds read low
[48] = locus YPL153C, strain RAD53, active compounds read low
[49] = locus YPL204W, strain HRR25, active compounds read low
[50] = locus YPL209C, strain IPL1, active compounds read low
[51] = locus YPL256C, strain CLN2, active compounds read low
[52] = locus YPR025C, strain CCL1, active compounds read low
[53] = locus YPR111W, strain DBF20, active compounds read low
[54] = strain NNK1, active compounds read low
[55] = strain TSCII, active compounds read low

Measured: normalized growth

Cc1ccc(NC(=S)C(C#N)C(=O)N2CCCC2)c(C)c1 (stereo not drawn)
inactive: locus YAL013W, strain DEP1, active compounds read low 1.01 | locus YBR229C, strain ROT2, active compounds read low 0.998 | [1] 1.01 | locus YDR150W, strain NUM1, active compounds read low 0.928 | locus YEL061C, strain CIN8, active compounds read low 1.02 | locus YGR078C, strain PAC10, active compounds read low 0.988 | locus YGR229C, strain SMI1, active compounds read low 1 | [2] 1.06 | locus YHR087W, strain rtc3, active compounds read low 1.01 | locus YJR043C, strain POL32, active compounds read low 1.01 | locus YJR075W, strain HOC1, active compounds read low 1.02 | locus YKL190W, strain CNB1, active compounds read low 1.01 | locus YLR039C, strain RIC1, active compounds read low 1.02 | locus YLR058C, strain SHM2 (second series), active compounds read low 0.995 | locus YLR085C, strain ARP6, active compounds read low 1.06 | locus YLR262C, strain YPT6, active compounds read low 1 | locus YML094W, strain GIM5, active compounds read low 1.03 | locus YMR219W, strain ESC1, active compounds read low 1 | locus YMR263W, strain SAP30, active compounds read low 0.922 | locus YMR307W, strain GAS1, active compounds read low 1.03 | locus YNL153C, strain GIM3, active compounds read low 0.98 | locus YNL298W, strain CLA4 (second series), active compounds read low 1.03 | locus YNL322C, strain KRE1, active compounds read low 0.988 | locus YNR030W, strain Alg12, active compounds read low 1.02 | locus YOL006C, strain TOP1, active compounds read low 1.04 | locus YPL055C, strain LGE1, active compounds read low 0.948 | locus YPL241C, strain CIN2, active compounds read low 1.02 | locus YPR135W, strain CTF4, active compounds read low 1.04

N#CC(C(=O)Nc1cccc(C(F)(F)F)c1)C(=S)Nc1ccccc1Cl (stereo not drawn)
active: [8] 0.296 | [11] 0.105 | [13] 0.143 | [19] 0.147 | [20] 0.396 | [31] 0.449 | [40] 0.191 | [51] 0.501 | [53] 0.784
inactive: [3] 0.992 | [4] 0.985 | [5] 1 | [6] 0.99 | [7] 0.976 | [9] 1 | [10] 0.98 | [12] 0.969 | [14] 0.989 | [15] 1 | [16] 0.997 | [17] 0.957 | [18] 0.977 | [21] 0.98 | [2] 0.957 | [22] 0.978 | [23] 0.975 | [24] 0.996 | [25] 0.914 | [26] 0.978 | [27] 0.78 | [28] 0.986 | [29] 0.994 | [30] 0.998 | [32] 0.984 | [33] 0.979 | [34] 0.966 | [35] 0.995 | [36] 0.991 | [37] 0.98 | [38] 0.991 | [39] 0.981 | [41] 0.996 | [42] 0.983 | [43] 0.992 | [44] 0.959 | [45] 0.97 | [46] 1.01 | [47] 0.997 | [48] 0.963 | [49] 0.963 | [50] 1 | [52] 0.993 | [54] 1.02 | [55] 0.996

CC(C)Sc1c(Cl)cccc1NC(=O)Nc1cccc(C(F)(F)F)c1
active: [2] 0.773
inactive: [3] 0.981 | locus YBL105C, strain PKC1, active compounds read low 0.977 | locus YBR135W, strain CKS1, active compounds read low 0.972 | locus YBR136W, strain MEC1, active compounds read low 0.978 | locus YBR160W, strain CDC28, active compounds read low 0.981 | [4] 0.984 | [5] 0.979 | [1] 0.98 | [6] 0.972 | [7] 0.975 | [8] 0.927 | [9] 0.979 | [10] 0.97 | locus YDR226W, strain ADK1, active compounds read low 0.965 | [11] 0.916 | [12] 0.888 | [13] 0.945 | [14] 0.99 | [15] 0.976 | [16] 0.974 | [17] 0.918 | [18] 0.974 | [19] 0.908 | [20] 1.04 | [21] 0.94 | [22] 0.953 | locus YHR082C, strain KSP1, active compounds read low 0.96 | [23] 0.891 | [24] 0.979 | [25] 0.887 | locus YJL128C, strain PBS2, active compounds read low 0.956 | locus YJL157C, strain FAR1, active compounds read low 0.946 | [26] 0.984 | locus YJR066W, strain TOR1 (second series), active compounds read low 0.943 | [27] 0.912 | [28] 0.946 | locus YKL067W, strain YNK1, active compounds read low 0.914 | [29] 0.937 | [30] 0.975 | locus YKL203C, strain TOR2, active compounds read low 0.947 | [31] 0.908 | [32] 0.922 | [33] 0.953 | [34] 0.929 | [35] 0.977 | [36] 0.936 | [37] 0.973 | [38] 0.98 | [39] 0.926 | locus YNL161W, strain CBK1, active compounds read low 0.983 | [40] 0.918 | [41] 0.982 | locus YNL222W, strain SSU72, active compounds read low 0.97 | [42] 0.876 | [43] 0.966 | [44] 0.93 | [45] 0.957 | locus YOR119C, strain RIO1, active compounds read low 0.995 | [46] 0.946 | [47] 0.98 | locus YPL031C, strain PHO85, active compounds read low 0.905 | [48] 0.911 | [49] 0.896 | [50] 0.976 | [51] 0.861 | [52] 0.979 | locus YPR106W, strain ISR1, active compounds read low 0.976 | [53] 0.974 | [54] 0.97 | [55] 0.992
